# Results as given in ChEMBL document CHEMBL1961873, “Compounds: GSK PKIS; Assays: Nanosyn kinase panel” (2012).
# Columns and labels:
# [1] = target: Serine/threonine-protein kinase PAK 6 (Homo sapiens) (UniProt Q9NQU5); conditions: at 1 µM;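 further: values are mean percent inhibition of PAK6 kinase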
# [2] = test system: Tyrosine-protein kinase ABL1 (Homo sapiens), P00519 [E255K]; conditions: at 0.1 µM
# [3] = test system: Tyrosine-protein kinase ABL1 (Homo sapiens), P00519 [E255K]; conditions: at 1 µM
# [4] = test system: Tyrosine-protein kinase ABL1 (Homo sapiens), P00519 [H396P]; conditions: at 0.1 µM
# [5] = test system: Tyrosine-protein kinase ABL1 (Homo sapiens), P00519 [H396P]; conditions: at 1 µM
# [6] = test system: Tyrosine-protein kinase ABL1 (Homo sapiens), P00519 [M351T]; conditions: at 0.1 µM
# [7] = test system: Tyrosine-protein kinase ABL1 (Homo sapiens), P00519 [M351T]; conditions: at 1 µM
# [8] = test system: Tyrosine-protein kinase ABL1 (Homo sapiens), P00519 [Q252H]; conditions: at 0.1 µM
# [9] = test system: Tyrosine-protein kinase ABL1 (Homo sapiens), P00519 [Q252H]; conditions: at 1 µM
# [10] = test system: Tyrosine-protein kinase ABL1 (Homo sapiens), P00519 [T315I]; conditions: at 0.1 µM
# [11] = test system: Tyrosine-protein kinase ABL1 (Homo sapiens), P00519 [T315I]; conditions: at 1 µM
# [12] = test system: Tyrosine-protein kinase ABL1 (Homo sapiens), P00519 [Y253F]; conditions: at 0.1 µM
# [13] = test system: Tyrosine-protein kinase ABL1 (Homo sapiens), P00519 [Y253F]; conditions: at 1 µM
# [14] = target: Tyrosine-protein kinase ABL1 (Homo sapiens) (UniProt P00519); conditions: at 0.1 µM
# [15] = target: Tyrosine-protein kinase ABL1 (Homo sapiens) (UniProt P00519); conditions: at 1 µM
# [16] = target: ALK tyrosine kinase receptor (Homo sapiens) (UniProt Q9UM73); conditions: at 0.1 µM
# ALK tyrosine kinase receptor (Homo sapiens), sequence (Q9UM73 19-1620 limits assumed): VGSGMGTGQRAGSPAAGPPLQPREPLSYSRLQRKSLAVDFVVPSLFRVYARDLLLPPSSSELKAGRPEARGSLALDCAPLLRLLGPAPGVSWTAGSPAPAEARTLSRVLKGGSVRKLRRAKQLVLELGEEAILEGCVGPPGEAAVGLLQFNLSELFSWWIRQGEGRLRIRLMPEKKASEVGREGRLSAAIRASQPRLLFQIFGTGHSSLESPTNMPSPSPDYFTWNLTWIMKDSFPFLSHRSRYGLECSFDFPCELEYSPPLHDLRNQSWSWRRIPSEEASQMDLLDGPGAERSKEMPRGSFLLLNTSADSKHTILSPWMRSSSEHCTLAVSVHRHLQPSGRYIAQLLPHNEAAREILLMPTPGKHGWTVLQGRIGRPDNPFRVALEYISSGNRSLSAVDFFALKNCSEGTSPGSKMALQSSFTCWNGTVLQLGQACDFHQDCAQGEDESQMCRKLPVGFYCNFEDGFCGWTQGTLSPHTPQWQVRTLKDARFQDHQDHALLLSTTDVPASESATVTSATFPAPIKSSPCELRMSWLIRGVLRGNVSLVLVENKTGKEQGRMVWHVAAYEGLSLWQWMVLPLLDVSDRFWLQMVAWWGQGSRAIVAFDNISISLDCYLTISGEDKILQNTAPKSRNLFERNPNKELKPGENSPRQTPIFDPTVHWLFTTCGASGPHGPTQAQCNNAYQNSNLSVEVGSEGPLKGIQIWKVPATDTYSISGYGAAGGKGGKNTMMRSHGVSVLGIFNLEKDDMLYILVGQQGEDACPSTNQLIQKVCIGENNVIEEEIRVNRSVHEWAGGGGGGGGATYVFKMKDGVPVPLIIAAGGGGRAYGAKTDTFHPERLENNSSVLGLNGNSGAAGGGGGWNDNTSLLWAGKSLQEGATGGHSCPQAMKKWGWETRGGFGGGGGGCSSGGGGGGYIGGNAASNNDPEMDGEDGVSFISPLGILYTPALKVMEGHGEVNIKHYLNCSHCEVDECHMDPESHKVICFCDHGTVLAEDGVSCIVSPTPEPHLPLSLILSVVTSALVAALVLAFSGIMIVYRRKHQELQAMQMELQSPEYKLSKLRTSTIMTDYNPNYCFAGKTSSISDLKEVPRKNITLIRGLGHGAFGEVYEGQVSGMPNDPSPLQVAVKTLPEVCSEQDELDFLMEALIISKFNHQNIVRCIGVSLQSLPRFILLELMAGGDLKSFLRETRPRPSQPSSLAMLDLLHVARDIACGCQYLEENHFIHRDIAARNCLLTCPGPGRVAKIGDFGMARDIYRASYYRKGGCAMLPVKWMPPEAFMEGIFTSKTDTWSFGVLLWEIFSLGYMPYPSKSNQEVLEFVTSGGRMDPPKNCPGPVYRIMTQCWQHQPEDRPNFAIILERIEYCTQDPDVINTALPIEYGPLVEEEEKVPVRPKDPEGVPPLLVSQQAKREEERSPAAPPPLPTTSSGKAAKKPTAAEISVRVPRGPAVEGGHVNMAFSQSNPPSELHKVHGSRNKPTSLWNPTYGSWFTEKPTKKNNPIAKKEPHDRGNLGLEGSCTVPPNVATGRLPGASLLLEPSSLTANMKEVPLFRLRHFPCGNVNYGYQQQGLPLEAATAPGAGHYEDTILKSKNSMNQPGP
# [17] = target: ALK tyrosine kinase receptor (Homo sapiens) (UniProt Q9UM73); conditions: at 1 µM
# [18] = target: Tyrosine-protein kinase ABL2 (Homo sapiens) (UniProt P42684); conditions: at 0.1 µM
# Tyrosine-protein kinase ABL2 (Homo sapiens), sequence (P42684 whole entry): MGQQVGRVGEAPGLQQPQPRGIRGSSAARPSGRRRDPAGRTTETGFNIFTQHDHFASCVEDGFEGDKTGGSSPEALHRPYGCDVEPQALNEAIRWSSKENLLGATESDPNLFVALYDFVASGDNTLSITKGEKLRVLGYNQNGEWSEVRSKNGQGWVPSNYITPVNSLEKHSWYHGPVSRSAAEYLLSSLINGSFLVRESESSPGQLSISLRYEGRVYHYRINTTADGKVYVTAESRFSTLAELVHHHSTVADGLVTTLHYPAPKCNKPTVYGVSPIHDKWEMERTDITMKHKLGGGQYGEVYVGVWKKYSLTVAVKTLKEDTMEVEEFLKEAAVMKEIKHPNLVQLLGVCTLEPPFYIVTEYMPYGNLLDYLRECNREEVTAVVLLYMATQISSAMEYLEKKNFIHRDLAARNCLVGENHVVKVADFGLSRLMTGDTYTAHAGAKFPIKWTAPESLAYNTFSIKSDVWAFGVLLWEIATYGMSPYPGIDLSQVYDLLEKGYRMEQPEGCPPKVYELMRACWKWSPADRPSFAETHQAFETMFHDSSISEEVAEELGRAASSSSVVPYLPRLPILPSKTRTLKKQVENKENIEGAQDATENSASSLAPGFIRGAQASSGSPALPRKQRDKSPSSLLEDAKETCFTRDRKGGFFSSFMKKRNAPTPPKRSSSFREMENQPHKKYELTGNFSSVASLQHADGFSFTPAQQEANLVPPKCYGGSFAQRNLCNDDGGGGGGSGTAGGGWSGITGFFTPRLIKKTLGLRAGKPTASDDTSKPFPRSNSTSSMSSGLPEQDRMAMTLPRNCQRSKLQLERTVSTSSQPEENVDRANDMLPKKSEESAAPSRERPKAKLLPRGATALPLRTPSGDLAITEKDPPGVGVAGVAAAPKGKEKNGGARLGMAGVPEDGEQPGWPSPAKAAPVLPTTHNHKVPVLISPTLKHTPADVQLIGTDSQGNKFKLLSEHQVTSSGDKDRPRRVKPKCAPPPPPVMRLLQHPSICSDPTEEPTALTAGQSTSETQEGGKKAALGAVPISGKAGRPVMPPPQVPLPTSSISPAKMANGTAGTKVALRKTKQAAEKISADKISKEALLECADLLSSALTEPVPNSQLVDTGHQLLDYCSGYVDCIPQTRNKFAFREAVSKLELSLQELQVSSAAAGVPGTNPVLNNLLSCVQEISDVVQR
# [19] = target: Tyrosine-protein kinase ABL2 (Homo sapiens) (UniProt P42684); conditions: at 1 µM
# [20] = target: Tyrosine-protein kinase receptor UFO (Homo sapiens) (UniProt P30530); conditions: at 0.1 µM;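 further: values are mean percent inhibition of AXL from the GSK PKIS screen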
# Tyrosine-protein kinase receptor UFO (Homo sapiens), sequence (P30530 whole entry): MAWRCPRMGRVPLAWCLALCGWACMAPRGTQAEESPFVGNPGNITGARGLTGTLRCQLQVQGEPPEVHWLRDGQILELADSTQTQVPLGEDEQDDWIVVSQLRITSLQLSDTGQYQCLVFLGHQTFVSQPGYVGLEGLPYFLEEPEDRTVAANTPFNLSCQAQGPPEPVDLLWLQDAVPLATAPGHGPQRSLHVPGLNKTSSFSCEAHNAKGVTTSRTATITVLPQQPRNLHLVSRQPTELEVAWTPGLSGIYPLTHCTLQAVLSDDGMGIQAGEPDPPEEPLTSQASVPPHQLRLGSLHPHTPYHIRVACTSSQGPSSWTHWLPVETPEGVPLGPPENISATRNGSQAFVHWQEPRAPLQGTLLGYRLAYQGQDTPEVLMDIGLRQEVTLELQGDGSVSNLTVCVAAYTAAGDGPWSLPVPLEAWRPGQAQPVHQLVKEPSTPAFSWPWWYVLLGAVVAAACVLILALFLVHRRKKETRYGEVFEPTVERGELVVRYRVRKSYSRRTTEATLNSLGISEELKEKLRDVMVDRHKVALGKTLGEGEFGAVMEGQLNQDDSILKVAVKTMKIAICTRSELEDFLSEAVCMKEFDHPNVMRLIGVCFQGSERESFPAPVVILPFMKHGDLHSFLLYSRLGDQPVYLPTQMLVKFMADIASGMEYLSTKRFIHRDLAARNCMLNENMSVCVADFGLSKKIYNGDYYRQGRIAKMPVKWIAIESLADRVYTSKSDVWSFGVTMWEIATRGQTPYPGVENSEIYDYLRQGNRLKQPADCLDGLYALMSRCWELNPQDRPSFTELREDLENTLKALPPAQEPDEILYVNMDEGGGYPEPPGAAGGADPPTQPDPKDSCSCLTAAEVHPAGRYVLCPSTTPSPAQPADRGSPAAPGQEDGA
# Serine/threonine-protein kinase PAK 6 (Homo sapiens), sequence (Q9NQU5 whole entry, looked up): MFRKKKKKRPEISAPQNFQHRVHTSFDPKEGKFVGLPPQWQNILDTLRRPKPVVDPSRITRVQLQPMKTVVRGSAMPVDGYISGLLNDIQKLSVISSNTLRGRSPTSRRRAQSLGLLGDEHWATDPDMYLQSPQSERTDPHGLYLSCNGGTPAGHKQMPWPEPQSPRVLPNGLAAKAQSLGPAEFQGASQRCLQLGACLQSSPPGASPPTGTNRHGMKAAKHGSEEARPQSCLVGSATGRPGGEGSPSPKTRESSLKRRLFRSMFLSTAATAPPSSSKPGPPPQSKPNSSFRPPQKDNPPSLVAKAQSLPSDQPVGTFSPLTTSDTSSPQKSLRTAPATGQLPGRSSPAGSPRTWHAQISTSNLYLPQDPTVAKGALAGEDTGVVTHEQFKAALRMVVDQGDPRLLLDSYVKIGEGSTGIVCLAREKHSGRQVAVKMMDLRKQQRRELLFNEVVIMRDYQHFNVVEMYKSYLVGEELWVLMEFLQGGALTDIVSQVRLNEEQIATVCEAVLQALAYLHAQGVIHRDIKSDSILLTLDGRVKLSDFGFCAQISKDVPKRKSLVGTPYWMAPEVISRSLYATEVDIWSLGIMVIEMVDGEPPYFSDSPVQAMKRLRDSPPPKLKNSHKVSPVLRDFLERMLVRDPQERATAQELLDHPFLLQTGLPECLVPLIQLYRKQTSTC
Compound,inhibition [1] [%],inhibition [2] [%],inhibition [3] [%],inhibition [4] [%],inhibition [5] [%],inhibition [6] [%],inhibition [7] [%],inhibition [8] [%],inhibition [9] [%],inhibition [10] [%],inhibition [11] [%],inhibition [12] [%],inhibition [13] [%],inhibition [14] [%],inhibition [15] [%],inhibition [16] [%],inhibition [17] [%],inhibition [18] [%],inhibition [19] [%],inhibition [20] [%]
Fc1cccc(COc2ccc(Nc3ncnc4sc(-c5ccco5)cc34)cc2Cl)c1,-3.19,3.34,3.39,3.3,5.3,0.31,1.04,3.83,2.01,1.83,2.74,3.33,3.8,4.81,8.56,3.35,4.37,4.36,7.39,-6.97
COc1ccc(-c2nn3ncccc3c2-c2ccnc(Nc3ccc4c(c3)OCCO4)n2)cc1,-1.85,-0.56,13.9,3.27,34.6,20.9,63.3,11.9,55,2.65,32.3,2.95,33.3,2.5,25.8,8.08,35.2,5.47,33.2,1.61
CNC(=O)c1cccc(C#Cc2cncnc2Nc2ccc(OCc3cccc(F)c3)c(Cl)c2)c1,0.68,0.14,0.64,0.79,1.44,0.11,2.15,1.53,2.58,1.23,2.43,0.77,3.36,0.98,5.91,1.88,3.83,2.79,4.76,-1.87
COc1ccc(-c2oc3ncnc(N)c3c2-c2ccc(NC(=O)Nc3cc(C(F)(F)F)ccc3F)cc2)cc1,11,3.15,22.9,10.3,58.2,34.6,76.4,33.6,76.2,21.9,64.3,9.77,54.4,7.54,52.3,2.32,8.5,13.6,68.1,21.3
Clc1ccc(-c2nn3ncccc3c2-c2ccnc(Nc3ccccc3)n2)cc1,1.5,2.58,8.98,4.63,20.5,10.4,45.8,5.9,36.2,6.6,30.7,7.15,24.5,3.9,27.6,2.8,2.67,3.8,18.2,-0.26
Fc1ccc(-c2nn3ncccc3c2-c2ccnc(Nc3ccc4c(c3)OCCO4)n2)cc1,-1.03,10.2,40.9,25.5,69.9,38.6,81,31,75.2,14.1,53.4,29.3,72.2,11.8,62.6,4.64,7.86,10.4,56.1,-9.81
COc1cc2ncn(-c3cc(OCc4ccccc4C(F)(F)F)c(C(=O)N(C)C)s3)c2cc1OC,-4.14,1.36,9.93,2.27,16.3,1.09,14.9,2.35,13.2,-0.89,1.37,1.14,17.4,2.99,18.7,0.27,0.78,4.85,11.8,-0.33
Nc1nc(-c2cccc(Cl)c2)c(-c2ccc3ncccc3n2)s1,-0.98,3.98,11.2,7.52,19.9,3.37,20.2,6.97,16.9,3.18,7.84,5.66,15.3,3.63,15.7,5.48,7.43,3.3,7.05,-6.08
CCNC(=O)O[C@H]1CN[C@H](C#Cc2cc3ncnc(Nc4ccc(OCc5cccc(F)c5)c(Cl)c4)c3s2)C1,4.55,4.1,2.82,3.17,2.6,2.39,0.66,2.61,2.16,1.66,1.84,3.4,1.32,3.63,4.84,1.85,4.55,3.5,5.21,-3.44
CS(=O)(=O)CCNCc1coc(-c2ccc3ncnc(Nc4ccc(OCc5ccccc5)cc4)c3c2)c1,-4.66,1.64,0.28,4.11,4.46,1.21,1.86,2.14,4.18,1.94,4.02,3.03,2.89,4.85,7.39,2.87,9.68,3.06,4.08,-2.71
CC(=O)NCc1cccc(C#Cc2cncnc2Nc2ccc(OCc3cccc(F)c3)c(Cl)c2)c1,-2.72,-0.06,1.65,2.49,-0.68,1.1,-0.38,2.02,-0.7,2,1.56,1.3,2.58,-0.31,2.82,-0.48,0.2,-0.67,-0.87,-0.21
COc1ccc(CNC(=O)c2ccc(-c3cc(-c4nnc(C)o4)ccc3C)cc2)cc1,11.5,2.05,0.78,2.7,4.47,2.42,5.1,1.38,4.42,0.75,6.32,3.15,5.25,4.76,6.46,0.25,-0.53,4.31,4.39,4.83
O=S(=O)(CCNCc1ccc(-c2ccc3ncnc(Nc4ccc(OCc5cccc(F)c5)c(Cl)c4)c3c2)o1)c1ccccc1,0.68,3.29,4.49,5.17,6.8,1.27,2.88,5.71,6.36,2.35,3.4,5.4,6.85,5.27,10.1,4.32,6.67,4.64,8.2,-7.43
